This is a sample that favours compounds with a hit; in the whole collection about 31% have one here.
CYP2C9 inhib – human CYP2C9 inhibition. P11712. CYP2C9 Supersomes, luciferin-H conversion, luminescence. inhibition, % at 5 µM. 20% of 96,000 active. AID 777;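 active means blocking of liver enzyme CYP2C9 beyond about 50% at 5 µM, limit read from the data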
Target sequence (P11712 whole entry, looked up): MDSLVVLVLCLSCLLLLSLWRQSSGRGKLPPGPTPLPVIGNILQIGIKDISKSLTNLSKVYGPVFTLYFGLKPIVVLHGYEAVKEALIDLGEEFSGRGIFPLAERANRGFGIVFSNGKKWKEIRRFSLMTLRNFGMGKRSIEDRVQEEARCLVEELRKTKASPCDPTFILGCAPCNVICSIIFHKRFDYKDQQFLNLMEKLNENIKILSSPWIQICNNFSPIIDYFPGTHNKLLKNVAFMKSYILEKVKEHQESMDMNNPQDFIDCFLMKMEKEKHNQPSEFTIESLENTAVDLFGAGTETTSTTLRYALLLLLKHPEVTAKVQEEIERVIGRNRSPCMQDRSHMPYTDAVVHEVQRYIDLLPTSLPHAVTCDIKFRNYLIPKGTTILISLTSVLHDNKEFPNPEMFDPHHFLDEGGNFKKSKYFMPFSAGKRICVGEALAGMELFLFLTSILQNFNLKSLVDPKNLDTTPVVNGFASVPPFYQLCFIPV
CYP2C19 inhib – inhibitors of human CYP2C19; inhibition, % at 5 µM; 21% of 96,000 active; CYP2C19 Supersomes, luciferin-H EGE luminescence, 30 min; AID 778; P33261;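 active means CYP2C19 inhibition above a set limit at 5 µM in the primary screen, cut at about 50% in these data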;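 further: plate controls were negative control wells for no effect and 2.5 mM tranylcypromine positive control for full effect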
CYP2C9 act – CYP2C9 (human) activation. P11712. recombinant CYP2C9, luciferin-H conversion, luminescence; stronger effect = higher value; factor 1 = untreated enzyme, 0 = blocked. 1.4% of 96,000 active. activation factor at 5 µM. AID 1024;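 active means activation factor of 2 or more for CYP2C9 at a 5 µM dose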;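 further: 0 = sulfaphenazole-blocked wells and 1 = vehicle-only wells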
CYP2C19 activ – activators of human cytochrome P450 2C19; activation factor at 5 µM; P33261; AID 1025; recombinant CYP2C19, luciferin-H EGE luminescence; stronger effect = higher value; 0 = fully inhibited enzyme, 1 = untreated enzyme; 96,000 tested, under 10 active;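 active means activation factor of at least 2 at 5 µM in the primary screen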;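 further: 0 = wells with 2.5 mM tranylcypromine and 1 = vehicle-only wells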
Starred values were filed as active, the others as inactive.

SMILES	CYP2C9 inhib	CYP2C19 inhib	CYP2C9 act	CYP2C19 activ
CCCOc1ccc(-c2nnn(CC(=O)N3CCC(C)CC3)n2)cc1	18.0	12.0	0.8	0.9
O=c1c2c(nc3c(-c4ccccc4)c[nH]n13)CCCC2	37.2	15.0	0.6	0.8
Cc1ccc(-c2nc3ncccc3o2)cc1NC(=O)COc1ccccc1	9.7	8.1	0.9	0.9
CN1CC(=O)NC1=NC(=O)C12CC3CC(CC(C3)C1)C2	10.1	10.8	0.9	0.9
Cc1ccc(C(NC(N)=O)c2ccccc2)cc1 (stereo not drawn)	62.7*	97.0*	0.4	0
Cc1nc2nc(C)c(CCC(=O)NCc3ccc4c(c3)OCO4)c(C)n2n1	5.5	-10.7	0.9	1.1
C/C(=N\NC(=O)c1c(Cl)c(C)nn1C)c1ccc(NC(=O)COc2ccc(Cl)cc2C)cc1	66.0*	42.0	0.3	0.6
COc1cc(OC)c2c(C)c(Cl)c(=O)oc2c1	-10.1	4.3	1.1	1
COc1ccc(CN(C(=O)CNC(=O)c2ccco2)C(C(=O)NC2CCCC2)c2ccco2)cc1 (stereo not drawn)	62.3*	61.8*	0.4	0.4
O=c1c2ccccc2nnn1CSc1nnc(C2COc3ccccc3O2)n1-c1ccccc1 (stereo not drawn)	89.7*	86.7*	0.1	0.1
CCc1nc2sc3ccccc3c(=O)c2c(=O)n1CCOC	12.1	15.7	0.9	0.8
O=c1c2cnn(-c3ccccc3)c2ncn1Cc1cccnc1	20.5	40.1	0.8	0.6
Cc1nc(-c2ccccc2O)n(-c2ccccc2)n1	68.0*	53.4*	0.3	0.5
Cn1nnnc1SCCNCc1cccnc1	28.9	17.9	0.7	0.8
CCOc1ccc(CCNC(=O)C(C)n2nc(C)n3c(cc4occc43)c2=O)cc1OCC (stereo not drawn)	62.2*	27.2	0.4	0.7
CN1CCc2c(sc3c2c(=O)n(-c2ccccc2)c2n[nH]c(=S)n32)C1	17.9	9.0	0.8	0.9
CCn1c(CNc2ccc(F)cc2)nnc1SCC(=O)Nc1ccc(OC)cc1OC	11.2	50.0*	0.9	0.5
Cn1cnnc1SCc1ccc(F)c2ccccc12	-13.1	55.6*	1.1	0.4
CCOc1ccc(-c2nc(-c3ccc(OC)cc3)no2)cc1OCC	13.3	4.5	0.9	1
Brc1cccc(CN2CCCCCCC2)c1	-13.4	77.2*	1.1	0.2
CCCCn1nnnc1NCc1ccc(N(CC)CC)cc1	49.9	74.3*	0.5	0.3
O=C(CC12CC3CC(CC(C3)C1)C2)N1CCCC1	-3.3	13.5	1	0.9
CCOC(=O)c1ccc(NC(=O)CN2C(=O)CSC2=O)cc1	4.6	31.7	1	0.7
CCOC(=O)N1CCN(C(=O)c2ccc3c(=O)n(Cc4ccc(Cl)cc4)c(=S)[nH]c3c2)CC1	51.8*	41.0	0.5	0.6
CCOC(=O)C1CC=C(Cl)CC1C(=O)Nc1nccs1 (stereo not drawn)	40.7	36.5	0.6	0.6
SMILES	CYP2C9 inhib	CYP2C19 inhib	CYP2C9 act	CYP2C19 activ
CCOc1cc(C(=S)N2CCCCC2)ccc1OCC(=O)NCc1ccccc1	82.8*	57.8*	0.2	0.4
CC(C)NS(=O)(=O)c1ccc(OCC(=O)Nc2cccc3ccccc23)cc1	82.1*	87.9*	0.2	0.1
Cc1cc(Oc2ccccc2)nc(SCC(=O)Nc2ccc(Cl)c(Cl)c2)n1	64.7*	56.1*	0.4	0.4
CC(=O)c1ccc(NC(=O)C2CCCN2S(=O)(=O)c2cccc3cccnc23)cc1 (stereo not drawn)	14.4	40.8	0.9	0.6
Cc1c(C(=O)OC(C)C)[nH]c2c1C(=O)CC(C)(C)C2	75.5*	75.3*	0.2	0.2
CCOc1cc(C2NC(=O)NC(C)=C2C(C)=O)cc(Cl)c1OCC(=O)O (stereo not drawn)	13.3	-0.6	0.9	1
COc1cccc2c1OC1(C)CC2NC(=O)N1c1cccc(C(=O)N2CCN(c3ccccn3)CC2)c1 (stereo not drawn)	0.9	-10.4	1	1.1
Cc1cc(C)c2c(N)c(C(=O)N3CCCCCC3)sc2n1	-45.4	51.0*	1.5	0.5
O=C(/C(=C/c1ccccc1)c1ccccc1)N1CCCCC1	74.5*	32.0	0.3	0.7
CCCCN(CC)S(=O)(=O)N1CCC(C(=O)NCc2ccc(F)cc2)CC1	47.1	57.9*	0.5	0.4
CCOC(=O)c1c(-c2cccs2)csc1NC(=O)CC(C)C	9.7	14.6	0.9	0.9
Cc1cccc(N2CCN(C(=O)CN3CCOc4ccccc43)CC2C)c1 (stereo not drawn)	53.9*	93.7*	0.5	0.1
O=C(O)CCCC(=O)Nc1ccccc1C(=O)N1CCCC1	0.4	-12.0	1	1.1
CN1CCN(c2nc3c(c(=O)n(C)c(=O)n3C)n2CC(=O)C23CC4CC(CC(C4)C2)C3)CC1	-20.7	-10.6	1.2	1.1
Oc1ccc(-c2csc(NCc3ccco3)n2)cc1	41.3	28.9	0.6	0.7
COc1ccc(CN2CCNC(=O)C2CC(=O)O)c(OC)c1 (stereo not drawn)	26.2	-11.0	0.7	1.1
CCCCn1nnnc1NCc1ccc(OC)c(OC)c1	4.5	22.9	1	0.8
Cc1c(F)cccc1NC(=O)CSCC(=O)Nc1ccccc1	55.9*	56.0*	0.4	0.4
CCCC(=O)Nc1ccc(NC(=O)c2ccco2)c(OC)c1	71.2*	33.9	0.3	0.7
CN(C)S(=O)(=O)N1CCc2ccccc2C1	-135.9	65.9*	2.4*	0.3
O=C(NCc1csc(-c2ccccc2)n1)c1ccco1	13.7	83.8*	0.9	0.2
Clc1ccc(OCc2cc(-c3ccccc3)no2)cc1Cl	69.1*	0.9	0.3	1
Cc1nc(NCc2ccccn2)c2ccccc2n1	-3.8	0.1	1	1
CCOC(=O)C1=C(CSc2nc(-c3ccncc3)ccc2C#N)OC(N)=C(C#N)C1c1cccnc1 (stereo not drawn)	96.4*	98.8*	0	0
Cc1ccc2c(CN3C(=O)NC(C)(c4ccc5c(c4)OCO5)C3=O)cc(=O)oc2c1 (stereo not drawn)	98.3*	92.3*	0	0.1
SMILES	CYP2C9 inhib	CYP2C19 inhib	CYP2C9 act	CYP2C19 activ
Cc1cc(C)cc(OCCCOc2cccc3cccnc23)c1	-42.1	86.6*	1.4	0.1
O=C(NCc1ccc2c(c1)OCO2)C1CCN(S(=O)(=O)c2ccc(Br)s2)CC1	45.5	64.6*	0.5	0.4
Cc1ccnc(N2CCC(C(=O)NCc3ccc4c(c3)OCO4)CC2)n1	66.5*	44.8	0.3	0.6
CCC(CC)C(=O)Nc1cccc(C(=O)c2ccccc2)c1	55.4*	69.5*	0.4	0.3
Cc1sc2nc(NCCO)[nH]c(=O)c2c1C	10.1	22.9	0.9	0.8
CC(C)OCCCNC(=O)C1CCC(=O)N1C(C)C (stereo not drawn)	-7.9	-7.2	1.1	1.1
CC1CCCCC1NS(=O)(=O)c1ccc(S(=O)(=O)N2CCN(CCC#N)CC2)cc1 (stereo not drawn)	45.0	52.4*	0.6	0.5
c1ccc2c3c([nH]c2c1)-c1[nH]ncc1CC3	67.1*	24.4	0.3	0.8
CCCCCn1cnc2sc(-c3ccccc3)cc2c1=O	58.3*	44.3	0.4	0.6
